This assay concerns the target T1, ERG (Homo sapiens, UniProt P11308 1-479).
T1 sequence: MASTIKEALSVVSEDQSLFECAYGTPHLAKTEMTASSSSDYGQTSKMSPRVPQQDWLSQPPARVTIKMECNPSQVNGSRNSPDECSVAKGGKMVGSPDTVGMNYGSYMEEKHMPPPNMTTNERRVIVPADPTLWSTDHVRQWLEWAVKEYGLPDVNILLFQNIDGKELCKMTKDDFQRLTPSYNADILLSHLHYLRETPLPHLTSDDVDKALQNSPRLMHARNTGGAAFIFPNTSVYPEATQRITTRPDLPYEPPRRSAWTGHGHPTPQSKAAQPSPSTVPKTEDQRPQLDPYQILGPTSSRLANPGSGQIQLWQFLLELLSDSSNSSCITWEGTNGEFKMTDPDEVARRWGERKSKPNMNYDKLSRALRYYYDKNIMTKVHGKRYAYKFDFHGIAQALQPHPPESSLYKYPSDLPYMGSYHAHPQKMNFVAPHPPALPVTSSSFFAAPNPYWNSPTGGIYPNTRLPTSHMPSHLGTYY
The assay can be described thus: DAPPL (digital affinity profiling via proximity ligation, sequencing); 10 mM Tris-HCl pH 7.5, 50 mM NaCl, 1 mM DTT, 4% glycerol, room temperature, 30 min; GST-TFs on glutathione beads, 16-mer random dsDNA library, 0.1% formaldehyde crosslink after washing; high values mean tight binding. Particulars: protein: recombinant; tags: N-terminal GST; dsDNA, one strand shown. A digest of the protocol: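 Beads coated with glutathione captured GST-fused human transcription factors that had been expressed in yeast, and the factors were then given DNA barcodes and pooled with a tag-only sample. The pools were incubated with 200 nmole of a random double-stranded 16-mer DNA library in Tris/NaCl/DTT/glycerol buffer for 30 min at room temperature, washed, crosslinked with 0.1% formaldehyde and proximity-ligated with BsaI/T4 ligase at 37 °C for 1 h. PCR amplification and Illumina NextSeq500 sequencing came last. Binding signal is each hexamer's read frequency for a factor divided by its frequency for the tag-only sample.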
TTTGTG: the binding signal was 1.14 fold enrichment (6-mer frequency, TF over GST control). For AATTCA, the binding signal is 1.33 fold enrichment (6-mer frequency, TF over GST control). For TTGCTC, the binding signal was 1.26 fold enrichment (6-mer frequency, TF over GST control).

For the sequence CTAAAC, the binding signal was 1.23 fold enrichment (6-mer frequency, TF over GST control). Regarding TAGGCT, the binding signal is 1.23 fold enrichment (6-mer frequency, TF over GST control). On to CCTCTG, for which the binding signal is 1.62 fold enrichment (6-mer frequency, TF over GST control). For the sequence TGTCTA, the binding signal was 1.17 fold enrichment (6-mer frequency, TF over GST control). Take TTCACC: the binding signal is 1.38 fold enrichment (6-mer frequency, TF over GST control). Consider ATCTAC, for which the binding signal was 1.2 fold enrichment (6-mer frequency, TF over GST control).

CACTAT: the binding signal is 1.18 fold enrichment (6-mer frequency, TF over GST control).

As to TAATCC, the binding signal is 1.34 fold enrichment (6-mer frequency, TF over GST control). As for AAAGAT, the figure is 1.21 fold enrichment (6-mer frequency, TF over GST control); as for CGTCTT, 1.37 fold enrichment (6-mer frequency, TF over GST control); as for ACTGAA, 1.11 fold enrichment (6-mer frequency, TF over GST control). For CTCCGC, the binding signal is 1.38 fold enrichment (6-mer frequency, TF over GST control).

For the sequence CAACTC, the binding signal is 1.28 fold enrichment (6-mer frequency, TF over GST control). As for TACAAT, the figure is 1.29 fold enrichment (6-mer frequency, TF over GST control); as for CCATCT, 1.26 fold enrichment (6-mer frequency, TF over GST control).

TCCCCG: the binding signal is 1.2 fold enrichment (6-mer frequency, TF over GST control). As for ACTCTA, the figure is 1.39 fold enrichment (6-mer frequency, TF over GST control); as for CCCTCC, 1.41 fold enrichment (6-mer frequency, TF over GST control); as for ATATTC, 1.18 fold enrichment (6-mer frequency, TF over GST control). Take CGCTTA: the binding signal was 1.15 fold enrichment (6-mer frequency, TF over GST control). As for ACGTTA, the figure is 1.21 fold enrichment (6-mer frequency, TF over GST control); as for GCCTTT, 1.2 fold enrichment (6-mer frequency, TF over GST control). As for TTCGAG, the figure is 1.14 fold enrichment (6-mer frequency, TF over GST control); as for CTGAGC, 1.09 fold enrichment (6-mer frequency, TF over GST control); as for AATTCT, 1.31 fold enrichment (6-mer frequency, TF over GST control). In the case of CCTGAA, the binding signal was 1.41 fold enrichment (6-mer frequency, TF over GST control).

Regarding TAACTT, the binding signal is 1.34 fold enrichment (6-mer frequency, TF over GST control).

CTCATC: the binding signal is 1.34 fold enrichment (6-mer frequency, TF over GST control).

As for TCTCAT, the binding signal is 1.2 fold enrichment (6-mer frequency, TF over GST control). As for TGATGA, the figure is 1.28 fold enrichment (6-mer frequency, TF over GST control); as for TTAAAT, 1.11 fold enrichment (6-mer frequency, TF over GST control); as for TTTCAA, 1.25 fold enrichment (6-mer frequency, TF over GST control). With ATATGG, the binding signal is 1.36 fold enrichment (6-mer frequency, TF over GST control). For ACTTGG, the binding signal was 1.16 fold enrichment (6-mer frequency, TF over GST control).

In the case of CACATT, the binding signal was 1.15 fold enrichment (6-mer frequency, TF over GST control). As for TCCTGA, the binding signal is 1.5 fold enrichment (6-mer frequency, TF over GST control).

The values are drawn from article PMC7862700, “An all-to-all approach to the identification of sequence-specific readers for epigenetic DNA modifications on cytosine”.
